In the supplement of paper PMC3724861:
The full list was thinned out, with hits kept by preference. The true hit rate is not given.

Test system: T1, Caupolican (Caup) homeodomain DNA-binding domain
T1 sequence: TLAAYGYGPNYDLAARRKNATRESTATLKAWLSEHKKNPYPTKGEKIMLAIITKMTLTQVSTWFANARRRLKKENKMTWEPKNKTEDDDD
Experiment: PBM E-score (8-mer, recovered from the published 9-mer minima) (E-score (dimensionless, -0.5 to 0.5)); Drosophila protein; higher = stronger relative binding preference, active = 0.31 or more
In short: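 Caup's homeodomain DNA-binding domain (residues 214-303) was made by in vitro transcription and translation and applied at 100 nM to custom-designed protein binding microarrays. Each value is an enrichment score that gives relative binding preference for a short DNA word, with higher meaning stronger. The 8-mer values were recovered from published 9-mer scores, each of which was the minimum of its two constituent 8-mer scores. A cutoff of 0.31 marks candidate sites.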

PBM E-score, inactive:
ATATATGG 0.127
ACCCCGCA -0.142
CACCTTGC 0.00581
AGACCGGG -0.179
ATTGTCCA 0.1
GCGTAATA 0.076
CCATATTC 0.011
GCCGTATA 0.0675
AAGCATCG -0.00688
ATTGTTCA 0.184
TGCGCCCA -0.134
CGTATGTA 0.289
AACACGAA 0.293
ATACTACC 0.0922
ACACATGA 0.265
AACCAGGA 0.0369
ACACCTCT 0.111
AAGTGGCT -0.132
AACTGGCC -0.147
AAACACTA 0.193
GGTGTTTA 0.124
AGCATGCC -0.0456
GTTATTTA 0.201
GAGCTAAC -0.0389
CATCTGCG -0.00421
CAAGTTCA 0.0645
GTGTCGTA 0.252
AGCTCAAT -0.0704
CTATATTA 0.168
ATCTGTTG 0.128
AGCAACAA 0.182
CCCCTCGC -0.261
CGGTACAA 0.234
ACTCGCAC -0.119
GCGTACGC -0.112
GTCTGTTA 0.161
TCCTCTCA -0.0753
AGATGCTG -0.00229
CGAACCCC -0.249
AGGGCCGC -0.251
CTTGCTGC -0.0454
CTTGAACC 0.00592
GCAGTGAC -0.0444
AAACACTT 0.153
GCAACATA 0.204
CAATGACA 0.293
GACAACTC 0.191
ATTGTACG 0.203
ATGTCGAG 0.274
AGTAAGTG 0.00023
AATGTCCA 0.251
ATCAAGAT 0.0803
CGATGTAA 0.276
AAAGGCGT -0.125
CGCCCCTA -0.159
AATCGTGA 0.102
GGTAGCGA -0.0452
GCTGTCAA 0.057
ACGTGGCG -0.111
AGCAACGA 0.0654
GGAACATA 0.271
GTGAAGGA -0.0495
AGGTGTTA 0.207
CTGTCCCC -0.0725
CCGTTCTC -0.0675
GGAGCCGA -0.213
GGGTCAAA -0.108
GGCAGCTA -0.136
ATCATGCG 0.0113
CAATTGTA 0.193
CCACAGAA -0.00495
ACATGGTC 0.285
CTAACATA 0.28
TTGTTAAA 0.23
CGTTTCCC -0.165
GCAGAAGA -0.113
TATACAGA 0.217
CAGCCCGA -0.199
ACAGTACT 0.18
GATTTGCC -0.0122
GGATGTAC 0.305
AGTTGTAT 0.231
ACACATGG 0.167
CTTAGACA 0.0709
GATGTCAC 0.294
GGTACATA 0.282
CGCTCAGC -0.138
GGTGTAAC 0.205
ACTAGTGA 0.113
CTAGCGTA -0.0972
GACACGAA 0.224
CATTTGCG 0.00242
TACCTTGA 0.0541
ACATCAAC 0.235
ACCTGTTA 0.222
TGAGTACA 0.265
GGTATACA 0.183
GCGACCGC -0.261
GCGTGTCA 0.284
GACTTACC -0.0473
ATCATGCC 0.0227
CCATGACA 0.137
CCCTGCGG -0.29
ATTAGTTC 0.154
ACATATCG 0.238
GTTGGATA 0.0774
CAATGTAC 0.287
CGGGAACA 0.176
AATGACAG 0.219
GAATGTAC 0.165
GCAAGAAC 0.00872
AAGAACAA 0.259
GCGAGAGA -0.0945
AAGTTATA 0.163
AGACATAA 0.217
AAAGCCGA -0.139
GCATGGTA 0.166
ACCGCGGA -0.137
TGAACACA 0.309
GGTTGTGA 0.0824
TATTGTCA 0.225
GGTGTAAA 0.24
AAGCATCA 0.0394
AGAAAGCA 0.0369
ACTTGTCC 0.237
AACATATC 0.303
GACTTACA 0.246
GACATAAA 0.288
AGGTTATG 0.044
AAGTCAGG -0.109
CGGTTGTC 0.185
ACAAAAAC 0.117
CAATTACC -0.00996
AGTTGGCC -0.159
ACAAACAC 0.301
CCGCTACA 0.0971
CAAGCTGA 0.031
ACGCAACA 0.215
AAGTACAC 0.288
ACATGCCT 0.254
CCTGTTCA 0.15
ATTACTAC 0.293
CAAGTATC 0.148
AGTAAGAC 0.0795
CAGTTAAC -0.00501
AACGACTG 0.0234
ATTGTATC 0.215
AGCATGTG 0.222
CCAATCAA 0.0187
CAGAAGAG -0.0491
CTGAAACC -0.0654
GCAGTCGA -0.135
GATATGAA 0.0673
AGGTTACA 0.191
GACACAAC 0.216
ACAAATGA 0.154
AGCGTCGA 0.017
AACGTGTG 0.111
CTGTGTAA 0.294
AATACATT 0.225
CCATGGAC -0.0492
GAGTAACA 0.206
AAATGTCG 0.144
AGGTCAAA -0.0266
ATCTTCGG 0.00377
GATTTGCA 0.0416
GCGCCGAC -0.199
CCACTCGG -0.158
AAACGTTG -0.0301
ACCCAGGC -0.17
TCGTATAA 0.121
TGAGGCAA -0.0847
AATGTTGA 0.17
ACTACAAA 0.256
ATGACAGC 0.202
CTTTGCTC -0.0311
CTGTGAAG -0.0616
ACTGTATA 0.143
CACAAGTA 0.205
AGGCAAGC -0.0636
AGTGTAAA 0.13
AAGTGGAC -0.00011
ATTCGTGA 0.114

PBM E-score, active:
GACAAGCA 0.321
TAACACAA 0.319
ACAAGATA 0.342
ACATGTCT 0.417
ACTACACA ≥ 0.357
TAGTAACA ≥ 0.316
AACACAAT ≥ 0.319
ATGTCATG 0.353
ATGAACAT 0.326
AGGACATG 0.38
ATATGTAC 0.387
AATCATGT 0.42
CGCATGTC 0.348
CATGTTCA 0.396
AACACATG 0.313
CACATGTC 0.387
CTCATGTA 0.377
GTGTACAC 0.389
ACATGAGA 0.344
GTATGTCA 0.345
GGTGTACA 0.327
ATGTATGA 0.352
AATGTATC 0.314
ACATGGAC 0.338
ATAACATC 0.318
CCGTGTAA 0.35
GCTTGTAA 0.384
AGTACATC 0.342
CCGTGTTA 0.321
TACATGGA 0.413
ACATGTAG 0.476
AACACGGT 0.351
GCTTGTAC 0.38
ACATATTC 0.329
CTTGTATC 0.34
AATTTACA 0.328
AGTACACA 0.342
ATGTTAAA 0.353
AGTAACAT 0.316
AACACGGG 0.32
ATGTACAC 0.441
CCATGTTC 0.368
ATTAACAC 0.326
TGTGAACA 0.31
ATCGTACA 0.349
ACTTGTCA ≥ 0.378
TGTGTTAA 0.32
ATGTACAA 0.453
ATACACGA 0.33
GTACATAA 0.361
